FAS-TE inh = inhibitors of human fatty acid synthase thioesterase domain. actives 0.67% (n = 360,000). inhibition, % at 15 µM. recombinant FAS-TE, OMFH fluorogenic substrate, fluorescence endpoint. P49327. AID 602261;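 active means compounds whose normalised, plate-corrected inhibition of enzyme fluorescence in the single-dose primary screen is 50% or more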;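 further: 0% = DMSO with enzyme and 100% = substrate without enzyme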
CRFR2-BP ag = CRF-BP/CRF-R2 complex agonism; HEK293 CRF-R2/CRF-BP, calcium dye fluorescence (FLIPR); percent of saturating CRF peptide response; activation, % at 13.2 µM; actives 0.46% (n = 350,000); AID 588473;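 active means activation of at least 50%, plus an integration ratio under a set limit after plate pattern correction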;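 further: plate controls were neutral control wells without compound for no effect and CRF at EC100 for full effect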
PfG6PD inh = PfG6PD (Plasmodium falciparum) enzyme inhibition; PfGluPho enzyme, NADPH resazurin-diaphorase fluorescence; AID 504690; actives 0.78% (n = 350,000); inhibition, % at 20 µM;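 active means inhibition reaching at least a set limit at 20 µM in the primary screen, cut at about 59% in these data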;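 further: 0% = DMSO wells with substrate and 100% = DMSO wells lacking glucose-6-phosphate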
H9c2 protect = protects H9c2 cardiomyocytes from peroxide injury. H2O2 injury protection, ATPLite, 2 h. protection from H2O2 cell death, % at 20 µM. actives 0.63% (n = 360,000);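 active means compounds giving at least 50% protection of heart cells from peroxide-induced death in the single-dose screen, raw or plate-pattern-corrected value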;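 further: 0% = DMSO wells with peroxide and 100% = DMSO wells without peroxide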
CRFR2-BP antag = CRF-BP/CRF-R2 complex antagonism. HEK293 CRF-R2/CRF-BP, CRF-induced calcium fluorescence. inhibition, % at 11.8 µM. actives 0.59% (n = 350,000). AID 588475;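 active means inhibition of the ligand-induced calcium signal above about 50% at the single tested concentration, limit read from the data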
aDG glyco up = increases alpha dystroglycan glycosylation; Pro5-aDG cells, alpha-DG glycosylation AlphaScreen (IIH6); 0% Pro5, 100% B10-LARGE cell signal; activation, % at 10 µM; actives 0.22% (n = 360,000); AID 624168;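 active means activation of at least 8% versus controls, or a plate z-score of at least 8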;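 further: Pro5 are CHO cells carrying HIG-tagged alpha-DG that lacks glycosylation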
PfGluPho conf = confirmation of Plasmodium falciparum G6PD inhibitors | shares compounds with PfG6PD inh | recombinant PfGluPho, NADPH-diaphorase-resazurin fluorescence | inhibition, % at 20 µM | actives 34% (n = 2,400) | AID 504753;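 active means inhibition of at least 50% at 20 µM in any single replicate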;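 further: 0% = DMSO with substrate and 100% = DMSO lacking glucose-6-phosphate substrate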
Starred values were filed as active, the others as inactive. The list is not random: actives were taken first. Their share in the collection is about 3.2%.

How did Cc1cccc(C(=O)N2CCNC(=O)C2CC(=O)Nc2cccc(Cl)c2)c1 (stereo unspecified) do in these assays?
FAS-TE inh: 0; CRFR2-BP ag: 0; PfG6PD inh: -1; H9c2 protect: -1; CRFR2-BP antag: -7; aDG glyco up: 0

What do the screens show for `N#CCCN1CCN(C(=O)c2c(N)no[n+]2[O-])CC1`?
FAS-TE inh: -3; CRFR2-BP ag: 4; PfG6PD inh: 2; H9c2 protect: 4; CRFR2-BP antag: -3; aDG glyco up: 0

Results for COC(=O)c1cc(C)[nH]c2c(C)cc3nc4ccccc4c3c12 ?
FAS-TE inh: 16; CRFR2-BP ag: -2; PfG6PD inh: 71*; H9c2 protect: 38; CRFR2-BP antag: 7; aDG glyco up: 1; PfGluPho conf: -12

Results for Cc1ccc(S(=O)(=O)NC(=O)Nc2ccc(N(C)C)cc2)cc1 ?
FAS-TE inh: -2; CRFR2-BP ag: 0; PfG6PD inh: 73*; H9c2 protect: -17; CRFR2-BP antag: 16; aDG glyco up: 0; PfGluPho conf: 21

How did Cc1cccc(S(=O)(=O)Nc2ccc(C)c3c2OC(C)(C)C3)c1 do in these assays?
FAS-TE inh: 7; CRFR2-BP ag: -1; PfG6PD inh: 107*; H9c2 protect: -12; CRFR2-BP antag: 10; aDG glyco up: 0; PfGluPho conf: 49

What do the screens show for `NS(=O)(=O)c1ccc(Nc2nc(-c3ccc(O)cc3O)cs2)cc1`?
FAS-TE inh: 14; CRFR2-BP ag: 1; PfG6PD inh: 69*; H9c2 protect: 36; CRFR2-BP antag: -5; aDG glyco up: 0; PfGluPho conf: -2

Results for C=CCn1c[n+](CC(=O)c2ccc(Br)s2)c2ccccc21 ?
FAS-TE inh: -2; CRFR2-BP ag: 4; PfG6PD inh: 1; H9c2 protect: 1; CRFR2-BP antag: -14; aDG glyco up: 0

Results for O=C(NC1CCCCCCC1)c1cc(COc2ccc3ncccc3c2)on1 ?
FAS-TE inh: 21; CRFR2-BP ag: 0; PfG6PD inh: 23; H9c2 protect: -37; CRFR2-BP antag: -19; aDG glyco up: 2

Results for Cn1cc([N+](=O)[O-])c(C(=O)Nc2ccc3nc(-c4ccccc4)[nH]c3c2)n1 ?
FAS-TE inh: -4; CRFR2-BP ag: -2; PfG6PD inh: 62*; H9c2 protect: 12; CRFR2-BP antag: -12; aDG glyco up: 0; PfGluPho conf: 33

Results for CCn1c(SCC(=O)N2CCCCCC2)nc2c(c1=O)SCC2 ?
FAS-TE inh: -3; CRFR2-BP ag: -3; PfG6PD inh: -25; H9c2 protect: 4; CRFR2-BP antag: 25; aDG glyco up: 1

How did COc1ccc(N)cc1-n1c(C)ccc1C do in these assays?
FAS-TE inh: -12; CRFR2-BP ag: 0; PfG6PD inh: 78*; H9c2 protect: -11; CRFR2-BP antag: -24; aDG glyco up: 0; PfGluPho conf: 13

What do the screens show for `COc1ccc(S(=O)(=O)N(C)c2ccc(C(=O)Nc3c(C)n(C)n(-c4ccccc4)c3=O)cc2)cc1`?
FAS-TE inh: -3; CRFR2-BP ag: -1; PfG6PD inh: 8; H9c2 protect: -3; CRFR2-BP antag: -2; aDG glyco up: 0

What do the screens show for `C[C@H](CO)N1C[C@H](C)[C@H](CN(C)Cc2ccc(-c3ccccc3)cc2)Oc2ccc(NS(=O)(=O)c3ccccc3)cc2CC1=O`?
FAS-TE inh: 27; CRFR2-BP ag: 6; PfG6PD inh: 20; H9c2 protect: -11; CRFR2-BP antag: 1; aDG glyco up: 1

What do the screens show for `CCc1cccc(C)c1NC(=O)COC(=O)c1c2c(nc3ccccc13)/C(=C\c1cccs1)CCC2`?
FAS-TE inh: 23; CRFR2-BP ag: 5; PfG6PD inh: 19; H9c2 protect: 1; CRFR2-BP antag: -34; aDG glyco up: 0

How did CCCN(C(=O)CCSc1ccc(F)cc1)c1c(N)n(Cc2ccccc2)c(=O)[nH]c1=O do in these assays?
FAS-TE inh: 2; CRFR2-BP ag: -2; PfG6PD inh: 3; H9c2 protect: 1; CRFR2-BP antag: -13; aDG glyco up: 0

High-throughput results deposited in PubChem by Sanford-Burnham Center for Chemical Genomics.
